{"source": "the antibiotic and cytotoxicity screens of Wong et al. (2023)", "note": "Screen size: about 39,000 compounds; about 3,300 (8.5%) were called active. This excerpt belongs to a sample that is enriched for actives.", "data": [{"test_system": "HepG2", "assay": "cytotoxicity call (relative viability < 0.9)", "details": "10 µM", "values": [{"smiles": "c1ccc(CN(CC2=NCCN2)c2ccccc2)cc1", "cytotoxicity call": "inactive"}, {"smiles": "O=C1N(Cc2ccccc2)Cc2ccccc2C[C@@]12N=C(c1ccc(OCCCO)cc1)O[C@H]2c1ccccc1", "cytotoxicity call": "active"}, {"smiles": "COc1ccc(S(=O)(=O)N(C)C[C@@H]2Oc3ccc(NS(=O)(=O)c4ccccc4)cc3CC(=O)N([C@@H](C)CO)C[C@H]2C)cc1", "cytotoxicity call": "active"}, {"smiles": "CS(=O)(=O)Nc1ccc2c(c1)[C@H]1C[C@@H](CC(=O)NCC3CC3)O[C@@H](CO)[C@H]1O2", "cytotoxicity call": "inactive"}, {"smiles": "COc1ccc(S(=O)(=O)Nc2ccc3c(c2)CC(=O)N([C@H](C)CO)C[C@H](C)[C@@H](CN(C)C(=O)Nc2c(C)noc2C)O3)cc1", "cytotoxicity call": "inactive"}, {"smiles": "C[C@@H]1CN([C@@H](C)CO)C(=O)c2cccc(NC(=O)Nc3ccc(C(F)(F)F)cc3)c2O[C@@H]1CN(C)S(=O)(=O)c1ccc(F)cc1", "cytotoxicity call": "inactive"}, {"smiles": "O=C(NO)c1ccc(C(=O)N/N=C/[C@H](O)[C@H](O)[C@@H](O)[C@@H](O)CO)cc1", "cytotoxicity call": "inactive"}, {"smiles": "C[C@@H]1CCCCO[C@H](CN(C)C(=O)Nc2ccc(C(F)(F)F)cc2)[C@H](C)CN([C@@H](C)CO)C(=O)c2cc(NS(=O)(=O)c3ccc(Cl)cc3)ccc2O1", "cytotoxicity call": "inactive"}, {"smiles": "C[C@@H]1CCCCO[C@H](CN(C)Cc2ccc(Cl)c(Cl)c2)[C@H](C)CN([C@H](C)CO)C(=O)c2cc(NC(=O)CCC(F)(F)F)ccc2O1", "cytotoxicity call": "active"}, {"smiles": "C[C@@H]1CN([C@H](C)CO)C(=O)c2cc(NC(=O)Cn3cnnn3)ccc2O[C@@H]1CN(C)Cc1ccc(C(=O)O)cc1", "cytotoxicity call": "inactive"}, {"smiles": "CC(C)NC(=O)Nc1ccc2c(c1)C(=O)N([C@@H](C)CO)C[C@H](C)[C@@H](CN(C)S(C)(=O)=O)OCCCC[C@H](C)O2", "cytotoxicity call": "inactive"}, {"smiles": "COC(=O)C1=C(C)NC(C)=C(C(=O)OC(C)(C)CN(C)CCC(c2ccccc2)c2ccccc2)[C@@H]1c1cccc([N+](=O)[O-])c1", "cytotoxicity call": "inactive"}, {"smiles": "Cc1noc(C)c1S(=O)(=O)Nc1ccc2c(c1)C(=O)N([C@@H](C)CO)C[C@H](C)[C@H](CN(C)S(=O)(=O)c1ccc(Cl)cc1)O2", "cytotoxicity call": "inactive"}, {"smiles": "CCC(=O)Nc1ccc2c(c1)OC[C@@H](C)N(S(=O)(=O)c1cn(C)cn1)C[C@@H](C)[C@H](OC)CN(C)C2=O", "cytotoxicity call": "inactive"}, {"smiles": "C[C@@H]1CCCCO[C@@H](CN(C)S(=O)(=O)c2cccs2)[C@@H](C)CN([C@H](C)CO)C(=O)c2cc(NC(=O)CCCCCC(=O)Nc3ccccc3N)ccc2O1", "cytotoxicity call": "inactive"}, {"smiles": "C[C@@H]1CCCCO[C@H](CN(C)Cc2ccc(C(F)(F)F)cc2)[C@@H](C)CN([C@H](C)CO)C(=O)c2cc(NC(=O)Cc3ccccc3)ccc2O1", "cytotoxicity call": "inactive"}, {"smiles": "NCCNc1cccc2ccccc12", "cytotoxicity call": "inactive"}, {"smiles": "O=C(C[C@H]1CC[C@@H]2[C@H](COC[C@H](O)CN2S(=O)(=O)c2cccc(F)c2)O1)NCc1ccncn1", "cytotoxicity call": "inactive"}, {"smiles": "CC(C)NC(=O)N(C)C[C@@H]1OCCCC[C@H](C)Oc2ccc(NS(C)(=O)=O)cc2C(=O)N([C@H](C)CO)C[C@@H]1C", "cytotoxicity call": "inactive"}, {"smiles": "CC(C)N(CCCNC(=O)Nc1ccc(C(C)(C)C)cc1)C[C@H]1O[C@@H](n2cnc3c(N)ncnc32)[C@@H](O)[C@H]1O", "cytotoxicity call": "inactive"}, {"smiles": "O=c1nc(C(F)(F)F)[nH]c2nc[nH]c12", "cytotoxicity call": "inactive"}, {"smiles": "Cc1ccc(S(=O)(=O)N(C)C[C@@H]2Oc3cc(C#Cc4ccncc4)ccc3S(=O)(=O)N([C@H](C)CO)C[C@H]2C)cc1", "cytotoxicity call": "active"}, {"smiles": "C[C@@H]1CN([C@H](C)CO)C(=O)c2cc(NS(C)(=O)=O)ccc2O[C@H]1CN(C)C(=O)Nc1ccc(C(F)(F)F)cc1", "cytotoxicity call": "inactive"}, {"smiles": "C=CC(=O)N1C[C@@H]2CC[C@H](O)[C@@H]2C1", "cytotoxicity call": "inactive"}, {"smiles": "C[C@H](CO)N1C[C@H](C)[C@H](CN(C)Cc2ccccc2)OCCCC[C@H](C)Oc2ccc(NC(=O)Nc3ccc(F)cc3)cc2C1=O", "cytotoxicity call": "active"}, {"smiles": "C[C@H]1CN([C@@H](C)CO)S(=O)(=O)c2ccc(C#CC3CCCC3)cc2O[C@@H]1CN(C)C(=O)Cc1ccncc1", "cytotoxicity call": "inactive"}, {"smiles": "O=C(C[C@H]1C[C@H]2c3cc(NC(=O)c4ccc5c(c4)OCO5)ccc3O[C@H]2[C@@H](CO)O1)NCc1ccc(Oc2ccccc2)cc1", "cytotoxicity call": "active"}, {"smiles": "COCC#Cc1ccc2c(c1)O[C@@H](CN(C)S(=O)(=O)c1cccc(OC)c1)[C@H](C)CN([C@@H](C)CO)S2(=O)=O", "cytotoxicity call": "inactive"}, {"smiles": "C[C@@H]1CN([C@H](C)CO)C(=O)Cc2cc(NC(=O)Cc3cn(C)c4ccccc34)ccc2O[C@@H]1CN(C)Cc1ccc(-c2ccccc2)cc1", "cytotoxicity call": "active"}, {"smiles": "C[C@H]1CN([C@@H](C)CO)C(=O)c2cc(NC(=O)Nc3ccc(C(F)(F)F)cc3)ccc2O[C@@H]1CN(C)C(=O)Nc1ccc(F)cc1", "cytotoxicity call": "inactive"}, {"smiles": "Cc1noc(C)c1S(=O)(=O)Nc1ccc2c(c1)CC(=O)N([C@H](C)CO)C[C@@H](C)[C@H](CN(C)Cc1ccc3c(c1)OCO3)O2", "cytotoxicity call": "inactive"}, {"smiles": "NC(Cc1c[nH]c2ccccc12)C(=O)O", "note": "(stereo not given)", "cytotoxicity call": "inactive"}, {"smiles": "C[C@@H]1CN([C@H](C)CO)S(=O)(=O)c2ccc(C#Cc3ccc(F)cc3)cc2O[C@H]1CN(C)C(=O)CN(C)C", "cytotoxicity call": "active"}, {"smiles": "CC[C@@H](C)NCCCCOc1ccc(Cl)cc1C(C)(C)C", "cytotoxicity call": "active"}, {"smiles": "Cc1noc(C)c1S(=O)(=O)N(C)C[C@@H]1Oc2ccc(NS(=O)(=O)c3cn(C)cn3)cc2CC(=O)N([C@H](C)CO)C[C@@H]1C", "cytotoxicity call": "inactive"}, {"smiles": "C[C@@H]1CN([C@@H](C)CO)C(=O)Cc2cc(NC(=O)Nc3ccc(C(F)(F)F)cc3)ccc2O[C@@H]1CN(C)Cc1ccc2c(c1)OCO2", "cytotoxicity call": "active"}, {"smiles": "C[C@H]1CN([C@@H](C)CO)C(=O)c2cc(C#CCN(C)C)cnc2O[C@@H]1CN(C)C(=O)Nc1cc(F)ccc1F", "cytotoxicity call": "inactive"}, {"smiles": "COc1ccc2oc(C(C)=O)cc2c1", "cytotoxicity call": "inactive"}, {"smiles": "Nc1c[nH]ccc1=O", "cytotoxicity call": "inactive"}, {"smiles": "Cc1ccc(S(=O)(=O)Nc2cccc3c2O[C@H](CN(C)S(C)(=O)=O)[C@@H](C)CN([C@H](C)CO)C3=O)cc1", "cytotoxicity call": "inactive"}, {"smiles": "C[C@@H]1CCCCO[C@H](CN(C)Cc2ccccc2)[C@@H](C)CN([C@@H](C)CO)C(=O)c2cc(NC(=O)Nc3ccc(C(F)(F)F)cc3)ccc2O1", "cytotoxicity call": "active"}, {"smiles": "O=C([O-])C(O)C(O)C(O)C(O)C(O)CO.O=C([O-])C(O)C(O)C(O)C(O)C(O)CO.[Ca+2]", "note": "(stereo not given)", "cytotoxicity call": "inactive"}, {"smiles": "C[C@@H]1CCCCO[C@H](CN(C)C(=O)NC2CCCCC2)[C@H](C)CN([C@H](C)CO)C(=O)c2cc(NC(=O)CCC(F)(F)F)ccc2O1", "cytotoxicity call": "inactive"}, {"smiles": "COCCOC(=O)N1C(=O)[C@@]2(c3cc(C#CCCO)ccc31)[C@H](C(=O)N1CCc3cc(OC)c(OC)cc3C1)[C@H]1C(=O)O[C@H](c3ccccc3)[C@H](c3ccccc3)N1[C@@H]2c1ccccc1OCCO", "cytotoxicity call": "active"}, {"smiles": "C[C@@H]1CCCCO[C@@H](CN(C)C(=O)Nc2cccc3ccccc23)[C@H](C)CN([C@H](C)CO)C(=O)c2cc(NC(=O)CCC(F)(F)F)ccc2O1", "cytotoxicity call": "inactive"}, {"smiles": "C[C@H](CO)N1C[C@H](C)[C@H](CN(C)C(=O)NC2CCCCC2)OCCCC[C@H](C)Oc2ccc(NC(=O)Nc3ccccc3)cc2C1=O", "cytotoxicity call": "inactive"}, {"smiles": "COc1ccc([Si](C)(C)[C@@H]2[C@@H](CC(=O)N3CCC[C@H]3CO)O[C@]3(C(=O)N(Cc4cccc(N5C(=O)c6cccc7cccc5c67)c4)c4ccccc43)[C@H]2C)cc1", "cytotoxicity call": "inactive"}, {"smiles": "CC(C)NC(=O)Nc1cccc2c1O[C@@H](CN(C)C(=O)NC1CCCCC1)[C@@H](C)CN([C@H](C)CO)C2=O", "cytotoxicity call": "inactive"}, {"smiles": "C[C@@H]1CN([C@@H](C)CO)C(=O)c2cccc(NC(=O)C3CCOCC3)c2O[C@H]1CN(C)C(=O)Nc1ccc2c(c1)OCO2", "cytotoxicity call": "inactive"}, {"smiles": "Cc1noc(C)c1NC(=O)Nc1cccc2c1O[C@H](CN(C)C(=O)Nc1cccc3ccccc13)[C@H](C)CN([C@H](C)CO)C2=O", "cytotoxicity call": "inactive"}, {"smiles": "C[C@@H]1CN([C@@H](C)CO)C(=O)Cc2cc(NC(=O)Nc3cccc4ccccc34)ccc2O[C@H]1CN(C)CC1CCCCC1", "cytotoxicity call": "inactive"}, {"smiles": "C[C@@H]1CCCCO[C@H](CN(C)Cc2ccc(Cl)c(Cl)c2)[C@H](C)CN([C@H](C)CO)C(=O)c2cc(NS(=O)(=O)c3cccs3)ccc2O1", "cytotoxicity call": "inactive"}, {"smiles": "C[C@@H]1CN([C@@H](C)CO)S(=O)(=O)c2ccc(C#CC3CC3)cc2O[C@H]1CN(C)C(=O)Cc1ccncc1", "cytotoxicity call": "inactive"}, {"smiles": "C[C@@H]1CCCCO[C@H](CN(C)C(=O)C2CCCCC2)[C@@H](C)CN([C@H](C)CO)C(=O)c2cc(NC(=O)c3ccncc3)ccc2O1", "cytotoxicity call": "inactive"}, {"smiles": "COc1ccc([C@H]2CNCCN2)cc1", "cytotoxicity call": "inactive"}, {"smiles": "C[C@@H]1CN([C@H](C)CO)S(=O)(=O)c2ccc(C#CC3(O)CCCC3)cc2O[C@@H]1CN(C)C(=O)Nc1ccccc1", "cytotoxicity call": "active"}, {"smiles": "C[C@@H]1CN([C@H](C)CO)C(=O)c2cccc(NC(=O)Nc3ccccc3)c2O[C@@H]1CN(C)CC1CCCCC1", "cytotoxicity call": "inactive"}, {"smiles": "C[C@@H]1CN([C@@H](C)CO)C(=O)Cc2cc(NS(=O)(=O)c3ccccc3)ccc2O[C@H]1CN(C)Cc1ccc(-c2ccccc2)cc1", "cytotoxicity call": "inactive"}, {"smiles": "COC(=O)C[C@H]1CC[C@H]2[C@H](COc3ccc(NS(=O)(=O)c4ccccc4Cl)cc3C(=O)N2C)O1", "cytotoxicity call": "inactive"}, {"smiles": "COc1ccc(NC(=O)N(C)C[C@@H]2Oc3ccc(NC(=O)CCCCCC(=O)Nc4ccccc4N)cc3CC(=O)N([C@@H](C)CO)C[C@H]2C)cc1", "cytotoxicity call": "inactive"}, {"smiles": "C[C@@H]1CN([C@@H](C)CO)C(=O)Cc2cc(NC(=O)Nc3ccccc3)ccc2O[C@@H]1CN(C)Cc1ccc(C(F)(F)F)cc1", "cytotoxicity call": "active"}, {"smiles": "CCNC(=O)N1CCCC[C@@H]1CO", "cytotoxicity call": "inactive"}, {"smiles": "COc1ccc([Si](C)(C)[C@H]2[C@H](CC(=O)N(CCO)Cc3ccccc3)O[C@@]3(C(=O)N(Cc4cccc(N5CCC5=O)c4)c4ccccc43)[C@@H]2C)cc1", "cytotoxicity call": "inactive"}, {"smiles": "C[C@H]1CCCCO[C@@H](CN(C)C(=O)Nc2ccc3c(c2)OCO3)[C@@H](C)CN([C@@H](C)CO)C(=O)c2cc(NC(=O)Nc3ccc(F)cc3)ccc2O1", "cytotoxicity call": "inactive"}, {"smiles": "Cc1ccc(S(=O)(=O)N2CCOCC2)cc1NC(=O)CN1C(=O)CN(C)C1=O", "cytotoxicity call": "inactive"}]}]}
